# Laboratory results as given in the supplement of paper PMC11732987, “Enantioselective OTUD7B fragment discovery through chemoproteomics screening and high-throughput optimisation” (Communications Chemistry, 2025).
# Unmarked numbers belong to inactive results.
# Experiments:
# Assay in all cases: log2 ratio of Biotin-Ahx-Ub-VS probe labelling (fragment/DMSO); higher = less target engagement (more negative = stronger competition), active = hit call of the paper (q ≤ 0.05, log2 ratio ≤ -1)
# Conditions in all cases: compound concentration: 200 uM; treatment time: 3 h
# USP42 = molecular target: T1, USP42 (UniProt Q9H9J4)
# T1 sequence (whole entry): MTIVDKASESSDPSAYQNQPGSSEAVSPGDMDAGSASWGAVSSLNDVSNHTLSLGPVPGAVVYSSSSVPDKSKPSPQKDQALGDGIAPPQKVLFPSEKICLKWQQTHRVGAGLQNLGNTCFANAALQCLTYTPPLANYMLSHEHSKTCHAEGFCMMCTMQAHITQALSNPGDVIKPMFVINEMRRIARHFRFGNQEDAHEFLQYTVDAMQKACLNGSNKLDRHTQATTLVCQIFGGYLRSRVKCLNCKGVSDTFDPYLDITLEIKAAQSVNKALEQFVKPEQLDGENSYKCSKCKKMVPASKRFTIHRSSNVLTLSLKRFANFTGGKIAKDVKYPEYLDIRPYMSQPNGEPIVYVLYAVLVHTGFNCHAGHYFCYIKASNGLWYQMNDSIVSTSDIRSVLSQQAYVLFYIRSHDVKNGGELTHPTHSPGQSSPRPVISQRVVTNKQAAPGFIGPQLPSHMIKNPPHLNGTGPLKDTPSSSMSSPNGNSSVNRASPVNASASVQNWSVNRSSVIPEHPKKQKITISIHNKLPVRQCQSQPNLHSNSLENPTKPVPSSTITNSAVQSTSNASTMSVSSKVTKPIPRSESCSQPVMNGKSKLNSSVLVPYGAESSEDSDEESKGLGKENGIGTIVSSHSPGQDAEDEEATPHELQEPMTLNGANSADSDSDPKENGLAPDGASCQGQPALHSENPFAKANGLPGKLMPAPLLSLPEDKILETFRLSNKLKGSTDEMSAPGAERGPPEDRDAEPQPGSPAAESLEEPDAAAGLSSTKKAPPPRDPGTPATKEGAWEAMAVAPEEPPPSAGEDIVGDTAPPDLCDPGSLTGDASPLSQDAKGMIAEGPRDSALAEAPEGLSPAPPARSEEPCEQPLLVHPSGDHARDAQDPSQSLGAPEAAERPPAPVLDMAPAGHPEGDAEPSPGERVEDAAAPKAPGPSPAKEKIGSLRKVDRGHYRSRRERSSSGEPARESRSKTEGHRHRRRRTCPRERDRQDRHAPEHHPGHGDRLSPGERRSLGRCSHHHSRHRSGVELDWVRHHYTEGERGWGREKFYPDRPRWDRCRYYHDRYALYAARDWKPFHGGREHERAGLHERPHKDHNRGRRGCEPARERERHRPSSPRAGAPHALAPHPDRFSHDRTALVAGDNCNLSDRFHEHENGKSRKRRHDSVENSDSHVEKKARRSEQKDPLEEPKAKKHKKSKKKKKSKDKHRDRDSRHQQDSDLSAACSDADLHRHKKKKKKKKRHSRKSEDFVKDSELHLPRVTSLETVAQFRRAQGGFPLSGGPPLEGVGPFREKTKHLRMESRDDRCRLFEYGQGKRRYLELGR
# Method in brief: (§1)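 HEK293T lysate in Tris/CHAPS/IGEPAL buffer with protease inhibitors (495 µg per sample) was given fragment at 200 µM or vehicle for 3 h, in triplicate. It then received Biotin-Ahx-Ub-VS at 0.5 µM final for 1 h. Labelled DUBs were NeutrAvidin-enriched, digested with LysC and trypsin, and run by diaPASEF LC-MS/MS. Values are average log2 fragment/vehicle ratios by unpaired t-test on global-median-normalised Spectronaut quantities of proteins with ≥2 unique peptides.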
# USP46 = USP46 (UniProt P62068)
# Method in brief: as §1
# USP47 = molecular target: T2, USP47 (UniProt Q96K76)
# T2 sequence (whole entry): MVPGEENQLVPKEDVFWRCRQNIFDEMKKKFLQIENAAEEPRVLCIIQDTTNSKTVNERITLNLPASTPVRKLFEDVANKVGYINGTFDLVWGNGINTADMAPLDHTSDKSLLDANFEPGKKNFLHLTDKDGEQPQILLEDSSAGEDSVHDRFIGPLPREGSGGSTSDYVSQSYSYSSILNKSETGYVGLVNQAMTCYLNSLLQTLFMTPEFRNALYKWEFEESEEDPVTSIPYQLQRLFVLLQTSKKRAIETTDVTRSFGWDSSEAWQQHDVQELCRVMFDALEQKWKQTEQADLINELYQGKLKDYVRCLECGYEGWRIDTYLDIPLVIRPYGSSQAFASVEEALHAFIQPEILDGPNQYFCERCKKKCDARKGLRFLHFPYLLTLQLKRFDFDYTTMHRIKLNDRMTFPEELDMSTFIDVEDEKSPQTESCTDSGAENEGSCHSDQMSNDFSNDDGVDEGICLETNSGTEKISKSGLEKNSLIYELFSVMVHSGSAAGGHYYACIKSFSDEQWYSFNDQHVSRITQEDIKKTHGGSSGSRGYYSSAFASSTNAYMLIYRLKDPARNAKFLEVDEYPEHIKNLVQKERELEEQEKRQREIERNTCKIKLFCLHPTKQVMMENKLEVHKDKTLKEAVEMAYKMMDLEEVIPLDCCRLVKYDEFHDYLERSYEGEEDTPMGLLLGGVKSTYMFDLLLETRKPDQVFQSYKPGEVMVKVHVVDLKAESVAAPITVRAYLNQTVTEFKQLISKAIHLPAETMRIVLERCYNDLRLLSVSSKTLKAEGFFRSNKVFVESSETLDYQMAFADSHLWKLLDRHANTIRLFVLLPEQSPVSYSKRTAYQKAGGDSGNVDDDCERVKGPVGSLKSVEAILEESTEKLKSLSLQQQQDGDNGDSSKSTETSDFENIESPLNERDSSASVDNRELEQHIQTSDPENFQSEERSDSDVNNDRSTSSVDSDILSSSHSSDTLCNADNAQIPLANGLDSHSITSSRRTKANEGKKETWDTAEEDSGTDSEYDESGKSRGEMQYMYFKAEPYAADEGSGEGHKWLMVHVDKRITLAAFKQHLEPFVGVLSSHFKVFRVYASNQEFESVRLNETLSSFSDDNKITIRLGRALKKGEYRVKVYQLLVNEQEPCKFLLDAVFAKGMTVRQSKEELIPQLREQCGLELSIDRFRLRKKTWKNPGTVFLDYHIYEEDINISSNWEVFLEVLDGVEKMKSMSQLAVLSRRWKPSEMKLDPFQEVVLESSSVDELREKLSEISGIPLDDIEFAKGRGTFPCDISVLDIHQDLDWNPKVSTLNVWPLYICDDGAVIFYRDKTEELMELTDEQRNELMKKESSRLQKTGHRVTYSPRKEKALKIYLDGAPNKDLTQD
# Method in brief: as §1
# USP48 = molecular target: T3, USP48 (UniProt Q86UV5)
# T3 sequence (whole entry): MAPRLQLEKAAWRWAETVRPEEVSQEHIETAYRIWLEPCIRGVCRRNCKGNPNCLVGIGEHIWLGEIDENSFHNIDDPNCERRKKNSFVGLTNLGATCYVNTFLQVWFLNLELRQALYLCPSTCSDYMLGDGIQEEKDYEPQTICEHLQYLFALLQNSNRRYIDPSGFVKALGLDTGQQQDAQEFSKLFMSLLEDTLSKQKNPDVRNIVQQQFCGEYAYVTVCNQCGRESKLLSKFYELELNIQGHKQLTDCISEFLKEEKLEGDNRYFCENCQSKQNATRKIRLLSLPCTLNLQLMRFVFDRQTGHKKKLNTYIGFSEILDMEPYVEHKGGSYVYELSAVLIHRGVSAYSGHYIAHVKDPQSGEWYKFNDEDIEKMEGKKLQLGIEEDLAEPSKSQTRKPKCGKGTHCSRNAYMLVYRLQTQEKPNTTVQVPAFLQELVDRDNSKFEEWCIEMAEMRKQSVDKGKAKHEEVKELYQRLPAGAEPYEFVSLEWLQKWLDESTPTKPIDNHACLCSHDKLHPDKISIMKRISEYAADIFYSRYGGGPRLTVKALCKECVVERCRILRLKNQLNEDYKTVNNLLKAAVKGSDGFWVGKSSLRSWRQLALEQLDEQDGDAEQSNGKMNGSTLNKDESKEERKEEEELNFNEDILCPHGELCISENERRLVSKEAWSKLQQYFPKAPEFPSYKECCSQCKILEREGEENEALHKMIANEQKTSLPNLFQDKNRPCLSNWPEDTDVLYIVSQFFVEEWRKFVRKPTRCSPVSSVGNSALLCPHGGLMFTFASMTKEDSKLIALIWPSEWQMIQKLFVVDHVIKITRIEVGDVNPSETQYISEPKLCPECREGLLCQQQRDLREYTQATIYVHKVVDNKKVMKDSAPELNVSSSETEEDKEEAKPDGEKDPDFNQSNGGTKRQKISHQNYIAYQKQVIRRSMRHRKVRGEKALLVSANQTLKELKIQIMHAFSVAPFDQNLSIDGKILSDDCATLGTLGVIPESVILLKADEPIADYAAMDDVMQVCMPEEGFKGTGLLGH
# Method in brief: as §1
# USP5 = molecular target: T4, USP5 (UniProt P45974)
# T4 sequence (whole entry): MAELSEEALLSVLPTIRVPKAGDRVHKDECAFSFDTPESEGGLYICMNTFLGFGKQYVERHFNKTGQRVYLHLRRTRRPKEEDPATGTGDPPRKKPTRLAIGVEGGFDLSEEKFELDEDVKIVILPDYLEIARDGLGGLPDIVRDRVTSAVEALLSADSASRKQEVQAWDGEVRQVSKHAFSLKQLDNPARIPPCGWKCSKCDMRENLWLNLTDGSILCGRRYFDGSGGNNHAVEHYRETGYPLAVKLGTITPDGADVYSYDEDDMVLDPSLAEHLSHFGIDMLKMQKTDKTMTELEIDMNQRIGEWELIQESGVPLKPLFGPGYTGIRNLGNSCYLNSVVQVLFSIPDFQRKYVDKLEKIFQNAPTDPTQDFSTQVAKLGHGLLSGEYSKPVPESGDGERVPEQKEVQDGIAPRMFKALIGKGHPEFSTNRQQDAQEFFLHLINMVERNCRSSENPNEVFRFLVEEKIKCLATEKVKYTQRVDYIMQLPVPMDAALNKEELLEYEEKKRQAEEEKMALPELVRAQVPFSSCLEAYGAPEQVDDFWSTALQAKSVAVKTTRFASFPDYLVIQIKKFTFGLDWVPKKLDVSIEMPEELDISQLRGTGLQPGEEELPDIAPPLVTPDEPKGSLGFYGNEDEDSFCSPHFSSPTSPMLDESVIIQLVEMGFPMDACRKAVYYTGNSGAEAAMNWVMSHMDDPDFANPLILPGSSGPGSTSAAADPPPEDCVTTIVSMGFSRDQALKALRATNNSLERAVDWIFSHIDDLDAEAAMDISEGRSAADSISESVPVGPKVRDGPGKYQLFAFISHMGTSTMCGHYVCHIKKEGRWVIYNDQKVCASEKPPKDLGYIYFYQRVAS
# Method in brief: as §1
# USP54 = USP54 (UniProt Q70EL1)
# Method in brief: as §1
# USP7 = USP7 (UniProt Q93009)
# Method in brief: as §1
# USP8 = molecular target: T5, USP8 (UniProt P40818)
# T5 sequence (whole entry): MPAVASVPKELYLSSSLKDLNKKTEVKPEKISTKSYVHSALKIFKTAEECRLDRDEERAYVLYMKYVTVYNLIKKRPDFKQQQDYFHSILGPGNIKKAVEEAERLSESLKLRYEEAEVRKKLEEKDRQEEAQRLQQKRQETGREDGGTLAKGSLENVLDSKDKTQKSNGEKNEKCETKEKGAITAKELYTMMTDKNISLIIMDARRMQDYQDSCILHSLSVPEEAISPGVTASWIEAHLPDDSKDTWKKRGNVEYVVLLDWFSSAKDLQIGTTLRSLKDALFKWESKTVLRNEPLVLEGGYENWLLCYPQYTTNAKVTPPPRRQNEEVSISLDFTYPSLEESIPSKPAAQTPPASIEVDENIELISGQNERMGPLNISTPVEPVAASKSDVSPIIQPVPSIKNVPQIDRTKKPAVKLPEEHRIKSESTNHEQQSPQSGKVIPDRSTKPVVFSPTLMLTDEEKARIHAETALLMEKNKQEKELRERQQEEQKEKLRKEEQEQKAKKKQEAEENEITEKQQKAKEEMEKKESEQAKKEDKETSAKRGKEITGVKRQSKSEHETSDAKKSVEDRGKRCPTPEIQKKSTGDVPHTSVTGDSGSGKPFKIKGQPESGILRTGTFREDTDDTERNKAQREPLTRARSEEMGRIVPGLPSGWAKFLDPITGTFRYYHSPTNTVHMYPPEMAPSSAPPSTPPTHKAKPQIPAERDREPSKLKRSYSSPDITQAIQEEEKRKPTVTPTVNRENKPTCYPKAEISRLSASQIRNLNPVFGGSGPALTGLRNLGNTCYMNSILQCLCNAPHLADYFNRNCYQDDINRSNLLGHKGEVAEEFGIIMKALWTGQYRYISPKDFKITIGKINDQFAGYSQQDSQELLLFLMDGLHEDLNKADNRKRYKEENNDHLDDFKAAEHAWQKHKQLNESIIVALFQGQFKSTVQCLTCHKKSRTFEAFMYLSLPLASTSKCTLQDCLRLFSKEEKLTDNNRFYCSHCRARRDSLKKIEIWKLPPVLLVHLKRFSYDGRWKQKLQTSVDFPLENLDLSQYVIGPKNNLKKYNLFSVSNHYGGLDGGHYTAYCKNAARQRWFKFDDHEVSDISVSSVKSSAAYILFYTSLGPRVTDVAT
# Method in brief: as §1
# USP54, sequence (Q70EL1 whole entry): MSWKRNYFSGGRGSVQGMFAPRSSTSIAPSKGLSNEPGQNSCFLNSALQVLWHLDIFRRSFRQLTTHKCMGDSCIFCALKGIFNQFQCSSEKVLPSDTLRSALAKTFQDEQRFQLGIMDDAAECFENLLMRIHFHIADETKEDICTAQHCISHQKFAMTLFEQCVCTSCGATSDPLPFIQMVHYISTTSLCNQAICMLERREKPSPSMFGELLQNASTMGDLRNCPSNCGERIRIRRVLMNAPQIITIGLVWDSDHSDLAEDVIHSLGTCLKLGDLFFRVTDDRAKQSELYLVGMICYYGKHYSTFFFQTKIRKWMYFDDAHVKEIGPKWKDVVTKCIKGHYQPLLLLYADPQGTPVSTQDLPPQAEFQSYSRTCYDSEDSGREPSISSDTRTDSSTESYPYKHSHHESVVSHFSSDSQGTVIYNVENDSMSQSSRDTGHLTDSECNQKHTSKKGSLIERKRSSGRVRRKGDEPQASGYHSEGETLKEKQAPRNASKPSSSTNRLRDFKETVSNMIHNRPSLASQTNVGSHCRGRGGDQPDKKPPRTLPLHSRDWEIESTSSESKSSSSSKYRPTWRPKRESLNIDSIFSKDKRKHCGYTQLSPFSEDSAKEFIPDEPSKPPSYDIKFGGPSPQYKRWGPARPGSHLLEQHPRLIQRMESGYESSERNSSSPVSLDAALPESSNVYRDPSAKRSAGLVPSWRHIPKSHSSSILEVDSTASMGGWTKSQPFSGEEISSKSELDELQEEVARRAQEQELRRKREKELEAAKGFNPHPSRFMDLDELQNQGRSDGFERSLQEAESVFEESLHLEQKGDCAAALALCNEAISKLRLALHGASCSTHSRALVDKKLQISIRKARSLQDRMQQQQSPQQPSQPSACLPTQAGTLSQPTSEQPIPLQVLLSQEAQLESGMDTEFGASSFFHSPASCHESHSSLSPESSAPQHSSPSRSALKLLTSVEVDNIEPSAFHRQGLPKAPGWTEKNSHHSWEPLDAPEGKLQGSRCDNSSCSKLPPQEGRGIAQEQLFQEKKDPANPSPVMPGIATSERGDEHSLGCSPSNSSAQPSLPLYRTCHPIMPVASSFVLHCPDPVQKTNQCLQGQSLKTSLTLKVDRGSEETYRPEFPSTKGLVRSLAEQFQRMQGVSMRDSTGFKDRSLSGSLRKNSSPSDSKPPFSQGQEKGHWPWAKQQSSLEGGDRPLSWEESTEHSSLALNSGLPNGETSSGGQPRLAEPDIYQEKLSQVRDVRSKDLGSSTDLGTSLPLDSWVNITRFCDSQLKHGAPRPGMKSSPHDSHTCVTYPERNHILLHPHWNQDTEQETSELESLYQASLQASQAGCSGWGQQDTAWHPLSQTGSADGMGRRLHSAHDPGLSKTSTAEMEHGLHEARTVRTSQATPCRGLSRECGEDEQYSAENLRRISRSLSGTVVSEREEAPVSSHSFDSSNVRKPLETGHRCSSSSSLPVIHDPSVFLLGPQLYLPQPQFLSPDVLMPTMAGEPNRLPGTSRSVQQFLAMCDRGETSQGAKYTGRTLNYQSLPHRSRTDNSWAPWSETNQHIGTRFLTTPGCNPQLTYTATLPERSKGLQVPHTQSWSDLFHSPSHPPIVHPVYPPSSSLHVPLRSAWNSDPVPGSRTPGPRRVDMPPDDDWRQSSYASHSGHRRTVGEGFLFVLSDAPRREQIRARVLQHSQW
# USP46, sequence (P62068 whole entry): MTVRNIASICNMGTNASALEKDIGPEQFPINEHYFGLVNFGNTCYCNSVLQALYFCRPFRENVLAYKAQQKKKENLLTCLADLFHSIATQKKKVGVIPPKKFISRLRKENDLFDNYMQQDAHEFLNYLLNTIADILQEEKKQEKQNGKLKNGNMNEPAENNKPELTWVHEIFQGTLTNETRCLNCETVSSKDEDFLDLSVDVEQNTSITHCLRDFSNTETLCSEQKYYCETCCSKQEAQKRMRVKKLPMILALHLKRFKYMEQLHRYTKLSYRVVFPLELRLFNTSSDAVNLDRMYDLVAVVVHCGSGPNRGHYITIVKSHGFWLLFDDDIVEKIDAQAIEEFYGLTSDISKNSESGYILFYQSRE
# USP7, sequence (Q93009 whole entry, looked up): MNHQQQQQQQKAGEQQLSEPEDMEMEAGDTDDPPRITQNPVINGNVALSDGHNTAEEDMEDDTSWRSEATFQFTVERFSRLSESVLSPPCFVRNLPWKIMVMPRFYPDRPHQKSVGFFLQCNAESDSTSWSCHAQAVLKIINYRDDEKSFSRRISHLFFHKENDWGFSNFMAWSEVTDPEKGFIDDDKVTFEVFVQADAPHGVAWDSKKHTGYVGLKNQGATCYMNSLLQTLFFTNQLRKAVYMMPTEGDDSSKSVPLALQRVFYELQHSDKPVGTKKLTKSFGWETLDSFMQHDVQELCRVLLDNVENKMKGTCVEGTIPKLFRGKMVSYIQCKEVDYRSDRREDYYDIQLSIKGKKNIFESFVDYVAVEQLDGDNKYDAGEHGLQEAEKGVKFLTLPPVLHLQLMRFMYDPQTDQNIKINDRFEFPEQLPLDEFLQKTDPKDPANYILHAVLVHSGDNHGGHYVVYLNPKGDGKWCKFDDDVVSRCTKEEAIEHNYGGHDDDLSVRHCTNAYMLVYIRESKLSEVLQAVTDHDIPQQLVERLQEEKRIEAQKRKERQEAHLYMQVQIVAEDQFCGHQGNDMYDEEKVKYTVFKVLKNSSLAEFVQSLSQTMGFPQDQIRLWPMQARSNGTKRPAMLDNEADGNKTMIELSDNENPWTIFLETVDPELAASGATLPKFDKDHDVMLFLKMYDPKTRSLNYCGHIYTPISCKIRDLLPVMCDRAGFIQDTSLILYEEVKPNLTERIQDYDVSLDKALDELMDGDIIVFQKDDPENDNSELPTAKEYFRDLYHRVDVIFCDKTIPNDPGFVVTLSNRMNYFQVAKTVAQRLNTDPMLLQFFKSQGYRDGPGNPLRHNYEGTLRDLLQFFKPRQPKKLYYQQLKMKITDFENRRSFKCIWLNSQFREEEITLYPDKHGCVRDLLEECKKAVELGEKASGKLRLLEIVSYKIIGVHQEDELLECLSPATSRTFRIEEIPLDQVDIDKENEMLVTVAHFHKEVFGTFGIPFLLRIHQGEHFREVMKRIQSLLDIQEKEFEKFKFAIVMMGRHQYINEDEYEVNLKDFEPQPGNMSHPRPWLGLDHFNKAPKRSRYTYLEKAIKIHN
smiles,measurement,setting,value
Cc1ccccc1CN(C)C(=O)CCl,log2 ratio of Biotin-Ahx-Ub-VS probe labelling,USP42,-0.263
same,log2 ratio of Biotin-Ahx-Ub-VS probe labelling,USP46,-0.653
same,log2 ratio of Biotin-Ahx-Ub-VS probe labelling,USP47,-1
same,log2 ratio of Biotin-Ahx-Ub-VS probe labelling,USP48,-0.83
same,log2 ratio of Biotin-Ahx-Ub-VS probe labelling,USP5,-0.152
same,log2 ratio of Biotin-Ahx-Ub-VS probe labelling,USP54,1.1
same,log2 ratio of Biotin-Ahx-Ub-VS probe labelling,USP7,-1.57 (active)
same,log2 ratio of Biotin-Ahx-Ub-VS probe labelling,USP8,-0.825
